This passage reports inhibition results from PubChem BioAssay AID1259374 (The Scripps Research Institute Molecular Screening Center, 2018).

Among all 650,000 compounds or so, about 5,900 (0.91%) were called active. The sample holds actives, similar compounds and a random draw of the others, so the mix is not that of the screen. A number with no mark means an inactive call. Cut-off read from the data, not from the text of the source: active = inhibition above about 50%; inactive = the rest.

The target in this experiment is Microphthalmia-associated transcription factor (Homo sapiens) (UniProt O75030). Nature of the experiment: MITF inhibitors, primary screen, biochemical, AlphaScreen, human (AID 1259374).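 Note: 0% = vehicle wells with protein.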 As to conditions: AlphaScreen MITF homodimerization, bead proximity signal; at 2.6 µM; active compounds read high. A general note: Bead proximity is the source of the signal in Alpha formats.
Sequence of Microphthalmia-associated transcription factor (Homo sapiens) (O75030 whole entry, looked up): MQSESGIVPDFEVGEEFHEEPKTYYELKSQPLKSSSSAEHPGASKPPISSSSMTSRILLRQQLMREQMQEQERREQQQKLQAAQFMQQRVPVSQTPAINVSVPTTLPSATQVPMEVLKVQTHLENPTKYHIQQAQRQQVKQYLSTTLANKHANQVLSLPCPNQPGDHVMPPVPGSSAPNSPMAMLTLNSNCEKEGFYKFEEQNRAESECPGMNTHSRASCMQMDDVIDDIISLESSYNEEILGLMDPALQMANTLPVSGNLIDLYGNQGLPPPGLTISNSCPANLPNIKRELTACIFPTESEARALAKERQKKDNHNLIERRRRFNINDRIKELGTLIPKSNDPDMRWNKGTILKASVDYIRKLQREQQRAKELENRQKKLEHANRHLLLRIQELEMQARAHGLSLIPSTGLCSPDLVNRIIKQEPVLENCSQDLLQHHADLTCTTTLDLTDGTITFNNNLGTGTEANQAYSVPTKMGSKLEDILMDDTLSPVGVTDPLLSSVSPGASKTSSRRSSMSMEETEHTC
By inhibition is commonly meant the drop in the measured response relative to a control, in per cent. In the case of `COc1ccc2c(c1)OC(C)CN(C(=O)C1CCCCCN1C)C2` (configuration not stated), the inhibition was 1.95%.
The same measure for `Cc1ccc(-c2c(C(=O)Nc3cccc(O)c3)oc(=O)c3ccccc23)cc1`: 26.8%.
The same measure for `CCCC(C(=O)O)N1C(=O)/C(=C/C=C/c2ccco2)SC1=S` (configuration not stated): 63.6% (active); for `O=C(Nc1cccc(-c2nc3cccnc3s2)c1)C(F)(F)F`: -3.61%; for `CN1CCN(CC(O)COc2ccc3ccccc3c2)CC1` (configuration not stated): 18.6%.
On to `c1cc2c(cc1CN1CCN(C3CCCCC3)CC1)OCO2`, for which the inhibition was 60.9% (active).
`Cc1ccc(/C=C2\SC(=S)N(c3cccc(O)c3)C2=O)o1`: the inhibition was 13.4%.
On to `O=C(c1ccccc1)N1CCN(C2CCCC2)CC1`, for which the inhibition is 52.8% (active).
Then `CCOC(=O)c1cccc(NC(=O)COc2ccccc2Br)c1`, with 8.75%; and `Clc1cccc(N2CCN(Cc3cccnc3)CC2)c1`, with 49.8%; and `O=C(CN(Cc1cccs1)C(=O)c1nsc(Cl)c1Cl)NC1CCCC1`, with 11.8%.
On to `O=C(NCc1ccc(Cl)cc1)C1CCN(c2nnnn2-c2ccccc2)CC1`, for which the inhibition is 5.24%.
The same measure for `C[C@@H]1CN(Cc2nnnn2CC(=O)N2CCc3ccccc3C2)C[C@H](C)O1`: 12.1%; for `O=C(O)C1c2ccccc2C(=O)N(Cc2ccc(F)cc2)C1c1cccc(F)c1` (configuration not stated): 10.8%.
Turning to `Cc1cc(Cl)c(OCCN2CCOCC2)c(Br)c1`, the inhibition was 33.1%.
The same measure for `CCCn1c(SCC(=O)Nc2ccc(C(C)=O)cc2)n[nH]c1=O`: -6.45%.
Then `CC(=O)N1CCc2cc(Br)cc(S(=O)(=O)N3CCN(Cc4ccccc4)CC3)c21`, with 13.2%; and `N#CCN1C(=O)C(=O)/C(=C(/O)c2ccccc2)C1c1ccccn1` (configuration not stated), with 19.8%; and `COC(=O)C1(C)NC(c2ccc(C)cc2)C2C(=O)N(c3ccc(F)cc3)C(=O)C21` (configuration not stated), with 77.9% (active).
In the case of `O=C(CN1CCN(C(=O)Nc2c(F)cccc2F)CC1)c1ccco1`, the inhibition was 39.7%.
The same measure for `CCOC(=O)c1c(NC(=O)CSc2nnc(CNC(=O)c3cccc(OC)c3)n2C)sc2c1CCCCC2`: -18.6%.
Then `C/C(=N\NC(=O)C(O)c1ccccc1)c1ccc2c(c1)CCCC2` (configuration not stated), with -5.38%; and `CC(C)n1cnc2c(NCc3ccccc3)nc(Nc3ccncn3)nc21`, with 10%; and `Cc1cccc(NC(=O)CNCCN2CCCCC2)c1C`, with 62.5% (active).
With `Clc1cc(Cl)c(OCCOc2ccccc2)c(/C=N/n2cnnc2)c1`, the inhibition was -17.6%.
In the case of `CC(=O)c1cccc(N2C(=O)c3ccc([N+](=O)[O-])cc3C2=O)c1`, the inhibition is 4.17%.
On to `COc1ccc(C(CNCc2cc(=O)oc3cc4c(cc23)CCC4)N2CCOCC2)cc1` (configuration not stated), for which the inhibition is 85.3% (active).
The same measure for `Cc1cc(N2CCCC2)nc(Nc2ccc(NC(=O)c3c(F)cccc3Cl)cc2)n1`: 8.34%; for `c1ccc(CNc2cc(N3CCc4ccccc4C3)ncn2)cc1`: -8.87%; for `CCOc1ccccc1N1CCN(S(=O)(=O)c2ccc([N+](=O)[O-])cc2)CC1`: 6.79%.
Take `Cc1cc(OCCCN2CCN(Cc3ccccc3)CC2)ccc1[N+](=O)[O-]`: the inhibition is 69.8% (active).
Then `COCCNc1cc(-c2ccc(F)cc2)nc(C)n1`, with 14.6%; and `O=C1CCCN1CCCNc1ccnc(Nc2nccc3ccccc23)n1`, with -1.07%; and `OCCC1CN(Cc2ccc(F)c(F)c2)CCN1C1CCCC1` (configuration not stated), with -7.36%.
Take `O=C(O)C1CSC(c2cccc(I)c2)N1` (configuration not stated): the inhibition was 10%.
The same measure for `O=C(COc1ccccc1)NCc1cccnc1`: -5.7%; for `c1ccc(-c2cc(NCCCn3ccnc3)nc(-c3ccccn3)n2)nc1`: 115% (active).
Then `CCOC(=O)C1CCCN(Cc2ccc(F)cc2)C1` (configuration not stated), with 12.6%.
Regarding `CCCCCCOC(=O)c1ccc(-c2ccc(-c3ccc(C(=O)OCCCCCC)cc3)cc2)cc1`, the inhibition was 14.5%.
Regarding `Cc1ccccc1-n1nc2c(c1NC(=O)C(C)Oc1ccccc1)CSC2` (configuration not stated), the inhibition was 10.4%.
Then `O=C(NCc1ccco1)c1ccc2c(c1)C(=O)N(Cc1cccnc1)C2=O`, with -3.01%; and `Cc1ccc(NC(=O)CN2CCN(c3ccccn3)CC2)cc1F`, with 8.15%.
The same measure for `CC(C)N1CCN(C(=O)CC2(c3ccccc3)CC(=O)N(CCc3ccccn3)C2=O)CC1` (configuration not stated): 18.7%; for `CCc1cccc(OCCOCCn2ccnc2)c1`: 65.1% (active).
Then `OC1CCCN(Cc2cccc(Cl)c2)C1` (configuration not stated), with -10.4%; and `O=C(c1cccnc1N1CCC(Cc2ccccc2)CC1)N1CCCCC1`, with 11.1%; and `CC1CCN(S(=O)(=O)c2ccc(F)c(C(=O)Nc3cc(Cl)ccc3Cl)c2)CC1`, with -3.2%.
Regarding `COc1cc(OC)c(OC)cc1CN1CCN(Cc2ccc3c(c2)OCO3)CC1`, the inhibition is 49.8%.
Then `COCCN1Cc2cccc(C(=O)Nc3cccc(F)c3)c2C1=O`, with -5.68%; and `COc1ccc(C(=O)COC(=O)CNS(=O)(=O)/C=C/c2ccc(C)cc2)cc1OC`, with 74.8% (active); and `Cc1ccc(SCC(=O)NCc2nc(-c3ccc(C)cc3)no2)cc1`, with -3.11%.
`Cc1nc2c(c(=O)[nH]1)C(c1ccc(Cl)c(Cl)c1)C(C#N)=C(N)O2` (configuration not stated): the inhibition is 3.39%.
Take `CC1CN(C(=O)COC(=O)/C=C/c2ccco2)CC(C)O1` (configuration not stated): the inhibition is 16.4%.
Turning to `Cc1nc2sccn2c1CN1CCC(C2(Cc3ccccc3)NC(=O)NC2=O)CC1` (configuration not stated), the inhibition is -18.4%.
Then `COc1cc(C(=O)NC(c2ccccc2Cl)c2cc([N+](=O)[O-])c3cccnc3c2O)cc(OC)c1OC` (configuration not stated), with 24.9%; and `O=C1NC(c2cccs2)C(C(=O)c2cccnc2)C(O)(C(F)(F)F)N1` (configuration not stated), with -3.66%.
With `Cc1ccc(NC(=O)CC[C@H]2CN(Cc3ccncc3)CC[C@H]2N2CCOCC2)cc1`, the inhibition was -7.04%.
Then `CCc1cccc(CC)c1-n1c(CNC(=O)Cc2ccccc2)nnc1SCC(=O)Nc1ccc(OC)cc1`, with -9.51%; and `O=C(N/N=C/c1cc(Br)ccc1O)c1cc(-c2cccs2)[nH]n1`, with 17.6%; and `Cn1c(C(=O)O)c(CC(=O)Nc2ccc(F)cc2)c2ccccc21`, with -7.75%.
Consider `CCOC(=O)c1cc(-c2ccc(O)c(OC)c2)no1`, for which the inhibition was -12.8%.
Then `CC1CCC2C(=O)N(c3cccc(Cl)c3)C(=O)C2C1` (configuration not stated), with 8.52%; and `Cc1ccc(NC(=O)CNCCCSc2ccccc2)cc1C`, with 75.4% (active); and `O=C1NC(=S)N(c2ccccc2)C(=O)/C1=C/c1ccc(I)o1`, with 59.5% (active).
Then `CCOC(=O)N1CCN(c2cc(NCCO)c3c4c(onc24)-c2ccccc2C3=O)CC1`, with 15.8%.
As to `C=CCNC(=O)c1sc(=S)n2c1[nH]c(=O)c1ccc(C(=O)OC)cc12`, the inhibition was 1.34%.
Consider `O=C(c1ccc(-n2c(=S)[nH]c3ccccc3c2=O)cc1)N1CCN(C2CCCCC2)CC1`, for which the inhibition was 6.86%.
Regarding `COc1cc(C2N=C(c3ccccc3)C(C)(C)N2O)ccc1O` (configuration not stated), the inhibition is 2.87%.
Take `CCC(C)c1ccccc1NC(=O)CN(C)CC(=O)Nc1ccccc1SC` (configuration not stated): the inhibition was 89.7% (active).
For the molecule `COc1ccc2c(c1)CC(C(=O)Nc1ccc(-c3cn[nH]c3)cc1OCCN(C)C)CO2` (configuration not stated), the inhibition was 3.86%.
The same measure for `CCOc1ccc(C(NC(=O)c2cc(OC)c(OC)c(OC)c2)c2cc(Cl)c3cccnc3c2O)cc1` (configuration not stated): 17.1%.
In the case of `COc1ccc(OC(=O)c2cccc(C(=O)OC(C)C)n2)cc1`, the inhibition is 7.42%.
The same measure for `Cc1n[nH]c(=O)nc1N/N=C/c1cccs1`: 86.2% (active); for `CC(NC(=O)Cn1c(C2CC2)nc2ccccc21)C1CC2CCC1C2` (configuration not stated): 5%.
Take `Cc1cc(S(=O)(=O)NCc2ccc3c(c2)OCO3)ccc1-n1cnnn1`: the inhibition is 11.8%.
Then `O=C(O)CCCCCNC(=O)/C(=C\c1ccco1)NC(=O)c1ccccc1`, with 52.3% (active).
Then `CCOc1ccc(Nc2n[nH]c(C)c2[N+](=O)[O-])cc1`, with -3.22%; and `Cc1nc(NC(=O)c2ccoc2C)sc1C`, with 1.06%; and `O=C1N[C@H](Cc2ccccc2)C(=O)N2CCN(C(=O)Oc3ccccc3)C[C@H]12`, with -5.43%.
As to `Cc1cc(OCCN2CCOCC2)nc(N2CCOCC2)n1`, the inhibition was 5.58%.
On to `O=c1c2ccccc2nc(/C=C\c2ccc(F)c(F)c2)n1-c1ccc(Cl)cc1[N+](=O)[O-]`, for which the inhibition is 1.53%.
Regarding `COc1cc(CNC(C)(C)C)ccc1OCCO`, the inhibition was -1.33%.
Then `COCCn1c(=S)[nH]c2cc(C(=O)NCCC3=CCCCC3)ccc2c1=O`, with 0.32%.
Consider `CCOc1cc(CN2CCN(Cc3cc(OC)cc(OC)c3)C(CCO)C2)ccc1OC` (configuration not stated), for which the inhibition was 0.98%.
The same measure for `O=C(COc1ccc(Cl)cc1)N/N=C/c1ccc([N+](=O)[O-])c(O)c1`: -8.51%; for `CN1C(=O)CSC1=Nc1ccc(Cl)c(Cl)c1`: -5.98%.
For the molecule `COC(=O)c1ccccc1NS(=O)(=O)c1ccc2[nH]c(=O)ccc2c1`, the inhibition was 6.38%.
The same measure for `O=[N+]([O-])c1ccc(OCc2nnc(SCCN3CCOCC3)n2-c2ccccc2)cc1`: 53.2% (active).
Consider `Cc1[nH]c2ccccc2c1CN1CCN(Cc2ccc3c(c2)OCO3)CC1`, for which the inhibition is 38.3%.
Then `N/C(=N\OC(=O)c1cccc(F)c1)c1ccc(Cl)cc1`, with 17.5%; and `C[C@@H](OCc1ccccc1)[C@@H]1NC(=O)[C@H]2CN(C(=O)Nc3cccc(F)c3)CCN2C1=O`, with 75.3% (active).
The same measure for `Cn1c(C(=O)O)c(CC(=O)NCc2ccc(F)cc2)c2ccccc21`: 63.1% (active).
